Hits are enriched below; roughly 2.6% of the tested compounds scored in any of these assays.
MCL1 BIM primary: inhibitors of MCL1 binding to BIM-BH3, primary screen, biochemical, fluorescence polarization; Induced myeloid leukemia cell differentiation protein Mcl-1 (Homo sapiens), Q07820; GST-MCL1 / FITC-Bim-BH3 fluorescence polarization; inhibition, % at 10.9 µM; hit rate 0.68% among 320,000; AID 2057, 2009;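 active = inhibition above the mean inhibition of all tested compounds plus 3 SD, set per campaign, cut at about 40% in these data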;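 also: 0% = DMSO wells and 100% = unlabeled Bim-BH3 peptide control; higher means more loss of mP so more displacement of Bim peptide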
eIF4E-4G inh: eIF4E–eIF4G protein interaction inhibitors, primary screen, biochemical, uHTS, TR-FRET, eIF4GI fragment; Eukaryotic translation initiation factor 4E (Mus musculus) + Eukaryotic translation …; TR-FRET eIF4E-eIF4GI(517-606) binding, 2 h; inhibition, % at 21.7 µM; hit rate 0.37% among 220,000;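 active = inhibition above about 30%, limit read from the data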;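 also: 0% = full FRET control wells and 100% = background wells lacking eIF4GI fragment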
Mcl-1 Bim block: inhibitors of Bim peptide binding to Mcl-1, primary screen, biochemical, bead-based flow cytometry, multiplex; Induced myeloid leukemia cell differentiation protein Mcl-1 (Homo sapiens), Q07820; hit rate 0.1% among 190,000; Bim peptide-Mcl-1 binding; inhibition, % at 10 µM; AID 1009, 2008; in the data active = inhibition above about 40%;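 also: 0% = no compound tracer wells and 100% = peptide blocker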
Mcl1 Noxa PPI: Mcl-1/Noxa binding inhibitors, primary screen, biochemical, TR-FRET, 1536-well. Induced myeloid leukemia cell differentiation protein Mcl-1 (Homo sapiens), Q07820. TR-FRET Mcl-1/Noxa peptide binding, 2 h. inhibition, % at 21.7 µM. hit rate 1.5% among 220,000. AID 1022, 2008;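 active = compounds that cut the protein-peptide binding signal by more than 50% relative to plate controls in a single-dose test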;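 also: His-tagged Mcl-1 with rhodamine Noxa BH3 peptide and terbium anti-His antibody; 0% = Mcl-1 plus Noxa peptide wells and 100% = peptide-only wells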
Mcl1 Bid PPI: Mcl-1/Bid binding inhibitors, primary screen, biochemical, TR-FRET, 1536-well; inhibition, % at 21.7 µM; hit rate 0.97% among 220,000; AID 1021, 2008; Induced myeloid leukemia cell differentiation protein Mcl-1 (Homo sapiens), Q07820; TR-FRET Mcl-1/Bid-Dy647 peptide binding;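 active = compounds that cut the binding signal by more than half at the single screening dose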;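 also: His-tagged Mcl-1 with europium anti-His antibody binding Bid BH3 peptide; 0% = Mcl-1 plus peptide wells and 100% = peptide-only wells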
14-3-3 Bad PPI: inhibitors of 14-3-3 zeta/Bad binding, primary screen, biochemical, TR-FRET, bovine 14-3-3 zeta; hit rate 0.71% among 220,000; TR-FRET 14-3-3zeta/Dy647-pBad peptide displacement, 1 h; 14-3-3 protein zeta/delta (Bos taurus), P63103; inhibition, % at 21.7 µM; AID 781, 2007;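 active = inhibition above about 70%, limit read from the data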;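 also: 0% = full 14-3-3 plus peptide FRET controls and 100% = background without 14-3-3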
Target sequence (P63103 whole entry, looked up): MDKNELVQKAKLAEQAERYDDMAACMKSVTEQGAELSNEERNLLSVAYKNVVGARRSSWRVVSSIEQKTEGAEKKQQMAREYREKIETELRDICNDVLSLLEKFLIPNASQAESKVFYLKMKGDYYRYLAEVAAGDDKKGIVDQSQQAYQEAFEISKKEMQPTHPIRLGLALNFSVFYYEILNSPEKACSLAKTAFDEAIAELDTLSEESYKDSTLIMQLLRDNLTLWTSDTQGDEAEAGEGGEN
The depositor's hits bear a star.

Results for CCOC(=O)c1sc2nc(CN3CCN(c4cccc(C(F)(F)F)c4)CC3)[nH]c(=O)c2c1C ?
MCL1 BIM primary: -2.7; eIF4E-4G inh: 2.9; Mcl-1 Bim block: 0.0; Mcl1 Noxa PPI: -18.0; Mcl1 Bid PPI: 9.7; 14-3-3 Bad PPI: 8.6

What do the screens show for `O=C1CCCc2oc3c(cc(NS(=O)(=O)c4ccc5c6c(cccc46)C(=O)N5)c4ccccc43)c21`?
MCL1 BIM primary: 6.1; eIF4E-4G inh: -1.6; Mcl1 Noxa PPI: 61.3*; Mcl1 Bid PPI: -76.1; 14-3-3 Bad PPI: -4.4

Results for O=C(NN1CCOCC1)c1ccc(Cl)s1 ?
MCL1 BIM primary: -7.7; eIF4E-4G inh: 1.4; Mcl-1 Bim block: 0.0; Mcl1 Noxa PPI: 7.2; Mcl1 Bid PPI: -20.9; 14-3-3 Bad PPI: -4.9

How did CCOc1ccc(-c2nc(-c3cccnc3)no2)cc1 do in these assays?
MCL1 BIM primary: 9.3; eIF4E-4G inh: 0.6; Mcl-1 Bim block: -1.0; Mcl1 Noxa PPI: -9.6; Mcl1 Bid PPI: -9.4; 14-3-3 Bad PPI: 2.5

What do the screens show for `Cn1c2c(c(=O)n(C)c1=O)C(C(F)(F)F)(C(F)(F)F)N=C(c1ccccc1Cl)N2`?
MCL1 BIM primary: 8.5; eIF4E-4G inh: 11.6; Mcl-1 Bim block: 0.0; Mcl1 Noxa PPI: 2.6; Mcl1 Bid PPI: -25.8; 14-3-3 Bad PPI: -2.6

Results for COC(=O)c1ccc(C2Nc3ccc(/C(C)=N/NC(=O)C(OC)c4ccccc4)cc3C3C=CCC32)cc1 (configuration not stated) ?
MCL1 BIM primary: 61.3*; Mcl-1 Bim block: 13.0

Results for O=C(C1CC1)N1N=C(C2CCCCC2)CC1(O)C(F)(F)F (configuration not stated) ?
MCL1 BIM primary: 5.7; eIF4E-4G inh: -0.3; Mcl-1 Bim block: -3.0; Mcl1 Noxa PPI: -13.9; Mcl1 Bid PPI: -8.3; 14-3-3 Bad PPI: -7.3

How did CC1(C)CC(CC(=O)O)(c2ccccc2)CCO1 (configuration not stated) do in these assays?
MCL1 BIM primary: 5.5; eIF4E-4G inh: -3.7; Mcl-1 Bim block: 0.0; Mcl1 Noxa PPI: -19.1; Mcl1 Bid PPI: 66.1*; 14-3-3 Bad PPI: -5.6

Results for CCCOc1ccc(OCCCCNC(C)CC)cc1 (configuration not stated) ?
MCL1 BIM primary: 8.0; eIF4E-4G inh: -1.7; Mcl-1 Bim block: -2.0; Mcl1 Noxa PPI: 27.7; Mcl1 Bid PPI: 60.0*; 14-3-3 Bad PPI: 49.6

How did CCOC(=O)CSC1=NC(=O)/C(=C\c2ccc(OC(C)=O)cc2)S1 do in these assays?
MCL1 BIM primary: 9.7; eIF4E-4G inh: 5.3; Mcl-1 Bim block: 2.0; Mcl1 Noxa PPI: 59.8*; Mcl1 Bid PPI: 29.1; 14-3-3 Bad PPI: 6.6

Results for Cc1ccc(S(=O)(=O)N2CCN(CC(=O)N/N=C\C(Cl)=C\c3ccccc3)CC2)cc1 ?
MCL1 BIM primary: 5.2; eIF4E-4G inh: -1.7; Mcl-1 Bim block: -2.0; Mcl1 Noxa PPI: 6.9; Mcl1 Bid PPI: 0.7; 14-3-3 Bad PPI: -2.5

How did CCOc1ccccc1NC(=O)CSc1nnc(CNC(=O)c2c(F)cccc2Cl)o1 do in these assays?
MCL1 BIM primary: -2.2

What do the screens show for `Cc1ccc2nsnc2c1NC(=O)Cc1ccc(Cl)cc1`?
MCL1 BIM primary: 1.2; eIF4E-4G inh: 7.9; Mcl-1 Bim block: 0.0; Mcl1 Noxa PPI: -8.5; Mcl1 Bid PPI: -16.8; 14-3-3 Bad PPI: -18.2

What do the screens show for `COc1ccc2c(=O)c3c(=O)n(Cc4ccco4)c(-c4ccco4)nc3oc2c1`?
MCL1 BIM primary: 25.6; eIF4E-4G inh: 1.3; Mcl-1 Bim block: 0.0; Mcl1 Noxa PPI: 69.8*; Mcl1 Bid PPI: -3.4; 14-3-3 Bad PPI: -8.3

How did Cc1cc2c(C)c(C)c(=O)[nH]c2cc1N do in these assays?
MCL1 BIM primary: 4.9; eIF4E-4G inh: -0.9; Mcl-1 Bim block: -4.0; Mcl1 Noxa PPI: 55.3*; Mcl1 Bid PPI: -19.5; 14-3-3 Bad PPI: 4.2

How did CCOC(=O)C1=C(O)/C(=C\c2ccc(CNS(=O)(=O)c3ccc(Br)cc3)o2)N=C1C do in these assays?
MCL1 BIM primary: 37.1; eIF4E-4G inh: 3.7; Mcl-1 Bim block: -1.0; Mcl1 Noxa PPI: 57.0*; Mcl1 Bid PPI: -65.2; 14-3-3 Bad PPI: -9.1

Compound activity as filed in PubChem BioAssay.
